# UBC13 polyUb: human UBC13 polyubiquitination inhibition | inhibition, % at 20 µM | 0.47% of 330,000 active | UBC13 polyubiquitin chain formation, TR-FRET | P61088; in the data active means inhibition above about 45%, passing the limit was not always enough
# PREPL inh: inhibitors of human prolyl oligopeptidase-like enzyme PREPL; inhibition, % at 5.96 µM; recombinant PREPL, fluorescence polarization activity-based probe; 0.68% of 320,000 active; in the data active means inhibition above about 43%;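 further: 0% = enzyme with DMSO and 100% = wells lacking enzyme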
# MEKK2 mut-MEK5: signal of MEK5 binding to mutant human MEKK2 PB1 domain | bead flow cytometry, Alexa488-MEK5 binding to MEKK2 mutant | percent response, % at 10 µM | 0.35% of 290,000 active; in the data active means percent response above about 24%, passing the limit was not always enough
# MEKK3 PB1 HTS: modulators (inhibitors or enhancers) of MEK5 binding to human MEKK3 PB1 domain. binding response (% of control), % at 10 µM. 1.4% of 290,000 active. Q99759. bead-based flow cytometry, Alexa488-MEK5 binding to MEKK3; actives lie on both sides; 0 = blocked by unlabeled MEK5, 100 = vehicle;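 active means binding response more than 3 SD above or below the average of its plate-row segment, actives on both sides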;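 further: Alexa488 bead fluorescence after subtracting the streptavidin-only scavenger bead signal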
# MEKK2 WT-MEK5: raises or lowers MEK5 binding to wildtype human MEKK2 PB1 domain; bead flow cytometry, Alexa488-MEK5 binding to MEKK2 WT; actives lie on both sides; 1.1% of 290,000 active; binding response (% of control), % at 10 µM; AID 1531; in the data active means binding response below about 67% or above about 130%
# ATG4B inhibitor: ATG4B (human) cysteine protease inhibition | Q9Y4P1 | ATG4B cleavage of LC3-PLA2, NBD-HPC fluorescence, 1 h | inhibition, % at 8.33 µM | 0.51% of 340,000 active | AID 504462; in the data active means inhibition above about 40%
# Casp3 UBC13 ctr: counter-screen for UBC13 inhibitors: human caspase-3 inhibition; shares compounds with UBC13 polyUb; Recombinant caspase-3, Caspase-Glo 3/7 luminescence, 60 min; inhibition, % at 20 µM; 4% of 1,400 active;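 active means mean inhibition across replicates above about 26%, limit read from the data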;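 further: plate controls were DMSO with caspase-3 for no effect and DMSO wells lacking enzyme for full effect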
# UBC13 conf: human UBC13 polyubiquitin inhibition, confirmed. shares compounds with UBC13 polyUb. UBC13 polyubiquitination, TR-FRET, biochemical. inhibition, % at 10 µM. 68% of 1,400 active. AID 488859; in the data active means inhibition above about 45%
# ATG4B confirm: confirmation of human ATG4B inhibitors. ATG4B protease fluorescent substrate cleavage assay. AID 504757. shares compounds with ATG4B inhibitor. 92% of 320 active. inhibition, % at 8.33 µM; in the data active means inhibition above about 39%
# PLA2 counter: counter-screen for ATG4B inhibitors: human phospholipase A2 | inhibition, % at 8.33 µM | 66% of 1,600 active | AID 588402 | purified PLA2, NBD-C6-HPC fluorescence, 45 min | shares compounds with ATG4B inhibitor; in the data active means inhibition above about 50%
# The depositor's hits bear a star; nt = not tested or not shown. In the library only some 3.1% were active in any assay of this set; here they are far more common.
SMILES,UBC13 polyUb,PREPL inh,MEKK2 mut-MEK5,MEKK3 PB1 HTS,MEKK2 WT-MEK5,ATG4B inhibitor,Casp3 UBC13 ctr,UBC13 conf,PLA2 counter,others
O=C(NCc1ccccc1)C(=O)NCC1OCCN1C(=O)c1ccc(Cl)cc1 (stereo not given),-4,3,-2,100,98,0,nt,nt,nt,
FC(F)(F)Sc1ccc(NC(=S)NCc2ccccc2)cc1,10,-8,-7,73,98,73*,nt,nt,82*,
O=C1/C(=C/C=C/c2ccco2)SC(=S)N1NS(=O)(=O)c1ccccc1,51*,13,1,100,95,78*,3,2,18,ATG4B confirm=41*
COc1cc(/C=C/C(=O)NC(=O)c2ccccc2O)ccc1O,-3,-5,1,102,103,-9,nt,nt,nt,
C#CCOCCOCCOCCNc1nc(N2CCN(C(=O)Cn3cc(CCO)nn3)CC2)nc(N2CCN(C(=O)[C@H]([C@@H](C)CC)n3cc(CCCN=C(N)N)nn3)CC2)n1,nt,nt,nt,nt,nt,-4,nt,nt,nt,
CN1C(=O)c2ccc(C(=O)Nc3ccccc3O)cc2C1=O,-10,-1,9,100,107,-1,nt,nt,nt,
O=C(CCCCCn1c(=O)[nH]c2ccccc2c1=O)NCCCN1CCN(c2ccccc2F)CC1,63*,3,nt,nt,nt,-14,-1,53*,nt,
CCCCn1c(SCC(=O)Nc2cc(C)[nH]n2)nc2ccsc2c1=O,50*,3,0,99,96,45*,-2,53*,44,ATG4B confirm=56*
COC(=O)c1c(NC(=O)C(=O)NCCCN2CCOCC2)sc2c1CC(C)(C)OC2,15,-5,9,104,102,0,nt,nt,nt,
Cc1ccc(OCC(O)CNC2CCCC2)c(C)c1 (stereo not given),3,nt,2,103,109,-2,nt,nt,nt,
COc1ccc(CNC(=O)[C@H](C)NC(=O)N2CCn3c2nc2ccccc23)cc1,-1,-5,4,103,102,-11,nt,nt,nt,
CC(C)(C)c1cc(C(=O)NNc2cc(C(F)(F)F)ccc2Cl)n(Cc2ccccc2)n1,-15,6,5,100,100,43*,nt,nt,63*,
O=C(NC(Cc1c[nH]c2ccccc12)C(=O)Nc1ccc(F)c([N+](=O)[O-])c1)c1cccs1 (stereo not given),-10,14,3,99,100,71*,nt,nt,81*,
Cc1cccc(CS(=O)(=O)Cc2ccc(C(=O)NC3CCCC3)o2)c1,-1,-5,2,101,101,-11,nt,nt,nt,
O=C(CNC(=O)c1ccccc1)NCC(c1ccco1)N1CCCC1 (stereo not given),-2,16,nt,nt,nt,-7,nt,nt,nt,
O=C(OCc1ccc(Cl)c(Cl)c1)c1ccc[nH]1,3,-25,-4,103,96,5,nt,nt,nt,
O=C(NNC(=O)c1nn(-c2ccc(F)cc2)ccc1=O)c1ccccc1Cl,81*,17,1,107,106,42*,-4,91*,-21,
O=C(Nc1ccc(C(=O)NCCCN2CCN(c3ccc(F)cc3)CC2)cc1)C1=CSCCO1,65*,22,9,103,126,2,-1,97*,nt,
CC(C)(C)c1ccc2c(c1)C(=O)c1ccccc1C2=O,54*,17,27,107,132,45*,96*,19,38,ATG4B confirm=67*
C#CCOCCOCCOCCNc1nc(N2CCN(C(=O)CCCCCCCCCCNC(=O)[C@H](CO)n3cc(CCCSC)nn3)CC2)nc(N2CCN(C(=O)CCCCCCCCCCNC(=O)[C@H](CCCCN)n3cc(CCO)nn3)CC2)n1,113*,30,nt,nt,nt,-4,1,124*,nt,
O=C(CSc1nnc(CCc2ccccc2)n1-c1ccc(Cl)cc1)c1ccccc1,15,12,6,99,102,58*,nt,nt,61*,
Cc1cc(Nc2ccc(Cl)cc2)nc(NCc2ccccc2)n1,72*,2,12,110,159*,44*,2,84*,38,ATG4B confirm=69*
